Only a selection was taken, and hits are over-represented in it overall.
Pf Dd2 inh = blocks in vitro growth of P. falciparum Dd2; P. falciparum Dd2 growth, SYBR Green, 72 h; Potency, µM (highest dose often 28.9 µM), most hits filed as inhibitors; 4.3% of 120,000 active; AID 1347417; active means well fitted inhibition curve with a large enough effect; further: nearly all actives have a fitted effect of over 65% in size
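Readout: SYBR Green fluorescence, 485 nm excitation, 535 nm emission, after ~16 h lysis at 37C. Before that, Dd2-infected red cells (2.5% hematocrit) grew 72 h with compound, 29 uM top final concentration.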
Of the large screens only hits and unclear results are named; the others gave an inactive call.

COc1ccccc1CNC(=O)c1ccc(-c2nc(CN3CCc4ccccc43)c(C)o2)cc1	Pf Dd2 inh 10µM
COc1ccc(-c2cn3c(n2)sc2cc(C(=O)Nc4cc(Cl)ccc4C)ccc23)cc1	none
CCOc1ccccc1CNC(=O)c1ccc(Cn2c(SCc3ccccc3)nc3cccnc32)cc1	Pf Dd2 inh 11µM
c1cnc2c(c1)nc1n2[C@@H](CNC2CCCCC2)COC1	Pf Dd2 inh 14µM
Cc1cc(CNC(=O)c2ccc(S(N)(=O)=O)cc2)c2[nH]c(C)c(C)c2c1	none
Cc1csc(NC(=O)c2nc3c(o2)CCN(Cc2c(C)noc2C)CC3)n1	none
Cc1ccc(CN2CCN(c3cc(NCCO)ncn3)CC2CCO)cc1 (configuration not stated)	none
O=C1COCCN1C1CCN([S+](=O)([O-])c2ccccc2)CC1	none
COCCNC(=O)[C@@H]1CCC[C@@H](NCc2nccs2)CN(C)C(=O)C1	none
COCC(=O)NC[C@H]1OC[C@@H](NCc2ccc(F)cc2)[C@@H]1O	Pf Dd2 inh 14.1µM
N#Cc1ccc(O[C@@H]2CCOC[C@H]2NC(=O)CCN2CCCC2=O)cc1	none
COCCn1c(SCC(=O)c2c[nH]c3ccccc23)nc2cc(C(=O)NC(C)C)ccc2c1=O	none
COc1ncccc1-c1cccc(CCOc2cnc3c(ccn3CC(=O)O)c2)c1	none
O=C(c1ccccc1)N1CCC2(CC1)C(=O)NN=C2C1CC1	none
CC(C)Cn1c(CN2CCSCC2)cnc1S(=O)(=O)Cc1ccccc1	none
Cc1ccc(NC(=O)Cn2ccn3nc(-c4ccc(F)cc4)c(CO)c3c2=O)c(Cl)c1	none
CCN1C(=O)C2CC3(CCN(Cc4ccc(C)s4)CC3)CN2C1=O (configuration not stated)	none
Cc1nn(-c2ccc(C(F)(F)F)cc2)c(C)c1[C@@H]1C=C[C@@H](NC(=O)C2CCCCC2)C1	none
O=C(c1ccncc1)N1CC2CCC(C1)N2Cc1ccc(-c2cncnc2)cc1	none
CCOC(=O)C1(Cc2cccc(C(F)(F)F)c2)CCN(Cc2cc(C(C)C)n[nH]2)CC1	Pf Dd2 inh 7.08µM
COc1ccc(NC(=O)CC2=C3CCCCC3NC2=O)cn1 (configuration not stated)	none
COc1cc(C2c3c(oc4cc(C)c(C)cc4c3=O)C(=O)N2CCCN2CCOCC2)ccc1O (configuration not stated)	none
CCCN(C(=O)c1cn(CC(C)C)c(=O)c2cc(OC)c(OC)cc12)c1cccc(C)c1	none
O=C(N[C@H]1CCOC[C@H]1C1CCOCC1)c1ccccc1-c1ncc[nH]1	none
COCCN1Cc2ccc(NCC(C)C)nc2C(C)(C(=O)NCc2cccnc2)C1 (configuration not stated)	none
COc1cc(NC(=O)N2CCc3c(sc4c3CCCC4)C2c2ccccc2)cc(OC)c1OC (configuration not stated)	none
CCN(CC)C(=O)c1ccc(Nc2nnc(-c3ccc(C)c(S(=O)(=O)NC)c3)c3ccccc23)cc1	Pf Dd2 inh 3.2µM
COc1ccc(C(=O)N2CCC(Cc3nncn3Cc3ccccc3)C2)cc1 (configuration not stated)	none
CC(C)(C)OC(=O)N1CCCCC1Cn1c(=O)[nH]c2cccnc21 (configuration not stated)	none
Cc1ccc(Cn2c(C3CCN(C(=O)c4cc(C)cc(C)c4)CC3)n[nH]c2=O)cc1	Pf Dd2 inh 8.9µM
O=C(NC1CCCCC1)c1ccc(Cn2c(SCc3ccccc3F)nc3cccnc32)cc1	none
CCc1cc(NCC(O)CN2CCCCC2)ncn1 (configuration not stated)	none
COc1ccccc1-c1ccnc(N[C@H]2CO[C@H]3[C@@H]2OC[C@@H]3NS(=O)(=O)c2cccs2)n1	none
Cc1ccsc1C(=O)N1CCc2nnc([C@@H]3C[C@@H](O)CN3C)n2CC1	none
Cc1ccc(C(=O)N2CC[C@@H]3CN(S(C)(=O)=O)[C@@H]3C2)cc1C	none
NCc1cccc(-c2ccc(F)cc2F)c1	Pf Dd2 inh 13µM
COCCN1C(=O)c2[nH]nc(-c3cc(C)ccc3O)c2C1c1ccc(C(C)C)cc1 (configuration not stated)	Pf Dd2 inh 8.9µM
Cc1cnc(CCNC(=O)c2n[nH]c(=O)c3ccccc23)n1C1CCC1	none
Cc1nc2c(NS(=O)(=O)c3ccc(Cl)cc3)cccn2n1	none
CCC(=O)N1CCc2nc(N3CCN(Cc4cccnc4)CC3)sc2C1	none
O=C(N[C@H]1C[C@H]2C(=O)NC[C@@H](CCC(=O)N3CCN(c4ccccn4)CC3)N2C1)c1ccccc1	none
Cc1ccc(-n2c(C3CCN(C(=O)COc4ccc(Cl)cc4)CC3)n[nH]c2=O)cc1	Pf Dd2 inh 0.89µM
COCCn1c(=O)[nH]c2cc(C(=O)NCc3ccccc3Cl)ccc2c1=O	none
O=C(N[C@H]1C[C@H]2C(=O)NC[C@@H](CCC(=O)N3CCCCC3)N2C1)c1cccs1	none
Cc1ccccc1N1Cc2c(NCC3CCCCCC3)ncnc2N(C)CC1=O	none
O=C(Nc1ccc(F)c(F)c1)C1CCN(C(=O)c2ncn3c2COC(c2ccccc2)C3)CC1 (configuration not stated)	none
COc1ccccc1NC(=O)Cn1c(-c2ccccc2)nc(C)cc1=O	none
COc1ccc(OCC(O)CN2CCC(O)CC2)c(CN(C)Cc2csc(C)n2)c1 (configuration not stated)	none
O=C(c1ccc(Cl)cc1)N1CC2(CCCN2Cc2cccnc2)Cc2ccccc21 (configuration not stated)	Pf Dd2 inh 10µM
CCC(CC)C(=O)N1CCC2(CC1)C(=O)N(C)c1ccccc12	none
CN1C(=O)C(c2ccccc2)CC12CCN(S(C)(=O)=O)CC2 (configuration not stated)	none
O=C(NC1CCCc2c1cnn2-c1ccc(F)cc1F)c1ccsc1 (configuration not stated)	none
CN1C(=O)C(c2ccccc2)CC12CCN(C(=O)C1CCCC1)CC2 (configuration not stated)	none
Cc1ccc(C)c(Nc2nnc(-c3ccc(C)c(S(=O)(=O)N4CCN(C)CC4)c3)c3ccccc23)c1	none
Cc1nn(-c2ccc(C(F)(F)F)cc2)c(C)c1[C@@H]1C=C[C@@H](NC(=O)Nc2ccccc2)C1	Pf Dd2 inh 11µM
COc1ccc(NC(=O)c2cc3c(C)nn(-c4ccccc4)c3s2)c(OC)c1	none
CNC(C)c1ccncc1 (configuration not stated)	none
COc1ccc(NC(=O)N2C[C@@H](F)C[C@H]2C(=O)N2CCc3ccccc3C2)c(C)c1	none
COCCN1CCC(CN(Cc2ccncc2)C(=O)c2cnccn2)CC1	none
COCCCNc1nc2c(-c3ccccc3)nnn2c2ccccc12	Pf Dd2 inh 7.94µM
CCN(c1ccc2c(c1)OCO2)C1CN(C(=O)OC(C)(C)C)C1	none
Cc1nnnn1CCC(=O)N[C@@H]1COCC[C@@H]1OCc1cscn1	none
CN1CCN(C(=O)[C@@H]2CCC[C@@H](NC(=O)c3ccc4c(c3)OCO4)CN(C)C(=O)C2)CC1	none
CC(=O)Nc1ccc(CN2CCC3(CC2)CC(NC(C)=O)c2ccccc2O3)cc1 (configuration not stated)	none
CCn1nccc1C(=O)N1CC(Oc2ccccc2-c2nc(CCOC)no2)C1	Pf Dd2 inh 4.5µM
COCCCNC(=O)c1cc2c(-c3cccc(OC)c3)nn(C)c2s1	none
Cc1ncoc1C(=O)N1CC(F)(F)C[C@H]1c1nc(C2CC2)no1	none

Screening results from PubChem BioAssay.
